Where “and” joins values, the source holds several entries; their conditions need not be identical. Equal entries are not always repeated. Inconclusive results are not listed. Where a structure was tested more than once in an assay, its records may differ in their call. Calls of active or inactive are those of the source. The calls were made as follows, unless noted: active = hit-call score of the fitted dose curve at least 0.9, where 1 is the maximum; inconclusive = response in the unintended direction; inactive = score below 0.9.
Legend:
[1] = system: frog Estrogen Receptor (ER), gene 398734; experiment: ATG_frER1_XSP2: Attagene TRANS-FACTORIAL Multi-Species (XSP2) HepG2 Assay for frog Estrogen Receptor (ER) (AID 2283821);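 also: hits raise reporter mRNA above DMSO baseline so potency means agonist or activator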
Summary of the method: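 HepG2 cells transiently transfected with GAL4-UAS reporter units expressing a chimeric frog ER-Gal4 protein; 24 h exposure. Reporter mRNA quantified by RT-PCR, fluorescent labelling and capillary electrophoresis; gain of signal fitted against DMSO baseline.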

[2] = system: zebrafish Estrogen Receptor (ER2b), gene 317733; experiment: ATG_zfER2b_XSP2: Attagene TRANS-FACTORIAL Multi-Species (XSP2) HepG2 Assay for zebrafish Estrogen Receptor (ER2b) (AID 2283823);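 also: fitted upward as reporter gain over DMSO so potency reflects activation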
Summary of the method: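 Cells used were HepG2, transiently transfected with chimeric nuclear receptor-Gal4 reporter units. After 24 h of chemical treatment, reporter transcripts were amplified by RT-PCR, labelled and sized by capillary electrophoresis, with induction analysed relative to DMSO.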

[3] = ATG_M_32_XSP2: Attagene TRANS-FACTORIAL Multi-Species (XSP2) HepG2 Assay for M19 Transcription Factor (Internal Marker) (AID 2283826)
Summary of the method: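 Transfected HepG2 (multiplexed GAL4-UAS reporters), 24 h chemical exposure, 3 nM 6-alpha-fluorotestosterone + 1.5 nM norgestrel added. RNA → oligo(dT) RT → PCR → 6-FAM primer extension → HpaI cut → CE. Fitted upward vs DMSO.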

[4] = molecular target: Estrogen receptor (Homo sapiens) (UniProt P03372); experiment: ATG_hERa_XSP2: Attagene TRANS-FACTORIAL Multi-Species (XSP2) HepG2 Assay for human Estrogen Receptor (ERa) (AID 2283827)
Summary of the method: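 HepG2 cells transiently transfected with multiplexed GAL4-UAS reporters driven by chimeric receptor-Gal4 proteins, dosed 24 h with 3 nM 6-alpha-fluorotestosterone and 1.5 nM norgestrel present. Reporter mRNA by RT-PCR and capillary electrophoresis; gain-of-signal fit versus DMSO.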

[5] = system: frog Estrogen Receptor (ER2), gene 100174814; experiment: ATG_frER2_XSP2: Attagene TRANS-FACTORIAL Multi-Species (XSP2) HepG2 Assay for frog Estrogen Receptor (ER2) (AID 2283828)
Summary of the method: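 HepG2 cells transiently transfected with multiplexed GAL4-UAS reporter units expressing chimeric frog ER2–Gal4 protein; reporter mRNA measured 24 h after chemical dosing by RT-PCR, fluorescent labeling and capillary electrophoresis. Gain-of-signal fitted relative to DMSO baseline.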

[6] = molecular target: Peroxisome proliferator-activated receptor gamma (Homo sapiens) (UniProt P37231); experiment: ATG_hPPARg_XSP2: Attagene TRANS-FACTORIAL Multi-Species (XSP2) HepG2 Assay for human Peroxisome Proliferator-activated Receptor gamma (PPARg) (AID 2283829);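 also: actives raise reporter mRNA above DMSO so AC50 reflects PPARg activation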
Summary of the method: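 After transfecting HepG2 with GAL4-UAS reporter constructs, cells are dosed for 24 h; total RNA is reverse-transcribed, PCR-amplified, FAM-labeled, HpaI-digested and resolved by capillary electrophoresis. Activity is measured as mRNA induction relative to DMSO.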

[7] = molecular target: mouse Peroxisome Proliferator-activated Receptor gamma (PPARg), Pparg (gene 19016) (UniProt P37238); experiment: ATG_mPPARg_XSP2: Attagene TRANS-FACTORIAL Multi-Species (XSP2) HepG2 Assay for mouse Peroxisome Proliferator-activated Receptor gamma (PPARg) (AID 2283830);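 also: hits are gains in reporter mRNA above DMSO so AC50 marks activation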
Summary of the method: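 HepG2 cells transiently transfected with GAL4-UAS reporter units for chimeric NR-Gal4 proteins including mouse PPARg, exposed 24 h; medium contained 3 nM 6-alpha-fluorotestosterone and 1.5 nM norgestrel. Reporter mRNA quantified by RT-PCR, HpaI digestion and capillary electrophoresis, vs DMSO.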

[8] = molecular target: zebrafish Thyroid Hormone Receptor alpha (TRa), thraa (gene 30670) (UniProt Q98867); experiment: ATG_zfTRa_XSP2: Attagene TRANS-FACTORIAL Multi-Species (XSP1) HepG2 Assay for zebrafish Thyroid Hormone Receptor alpha (TRa) (AID 2283832);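 also: actives raise zebrafish TRa-Gal4 reporter transcript above DMSO baseline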
Summary of the method: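 HepG2 cells transiently transfected with multiplexed GAL4-UAS reporter units expressing chimeric NR-Gal4 proteins; 24 h after dosing, reporter mRNA measured by RT-PCR, FAM labelling, HpaI digestion and capillary electrophoresis; gain of signal versus DMSO baseline.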

[9] = system: zebrafish Peroxisome Proliferator-activated Receptor gamma (PPARg), gene 557037; experiment: ATG_zfPPARg_XSP2: Attagene TRANS-FACTORIAL Multi-Species (XSP2) HepG2 Assay for zebrafish Peroxisome Proliferator-activated Receptor gamma (PPARg) (AID 2283833);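 also: actives increase reporter signal over DMSO so AC50 reflects activation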
Summary of the method: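 Multi-species TRANS format in HepG2, 24 h dosing; medium also contained 3 nM 6-alpha-fluorotestosterone and 1.5 nM norgestrel to stimulate androgen receptor. Zebrafish PPARg-GAL4 induced reporter mRNA was measured by RT-PCR/capillary electrophoresis.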

[10] = system: turtle Thyroid Hormone Receptor, alpha (TRa), gene 101949057; experiment: ATG_trTRa_XSP2: Attagene TRANS-FACTORIAL Multi-Species (XSP1) HepG2 Assay for turtle Thyroid Hormone Receptor, alpha (TRa) (AID 2283834);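 also: hits raise reporter mRNA over the DMSO baseline so AC50 marks activators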
Summary of the method: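 Transfection of HepG2 with multiple reporter transcription units, then chemical dosing for 24 h. Total RNA was reverse-transcribed, reporter sequences PCR-amplified and FAM-labelled, then sized by capillary electrophoresis. DMSO served as baseline.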

[11] = ATG_M_61_XSP2: Attagene TRANS-FACTORIAL Multi-Species (XSP2) HepG2 Assay for M61 Transcription Factor (Internal Marker) (AID 2283835; active = hit-call score of the fitted dose curve at least 0.9, where 1 is the maximum; inactive = score below 0.9;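 also: active means a rise in signal above the DMSO baseline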)
Summary of the method: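 HepG2 cells transiently transfected with multiple GAL4-UAS reporter units; reporter mRNA measured 24 h after dosing by RT-PCR, fluorescent labelling and capillary electrophoresis. Medium contained 3 nM 6-alpha-fluorotestosterone and 1.5 nM norgestrel; internal marker, DMSO baseline.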

[12] = molecular target: zebrafish Thyroid Hormone Receptor beta (TRb), thrb (gene 30607) (UniProt Q9PVE4); experiment: ATG_zfTRb_XSP2: Attagene TRANS-FACTORIAL Multi-Species (XSP1) HepG2 Assay for zebrafish Thyroid Hormone Receptor beta (TRb) (AID 2283836)
Summary of the method: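 HepG2 cells transiently transfected with multiplexed GAL4-UAS reporter units expressing chimeric NR-Gal4 proteins; read 24 h after dosing. Reporter mRNA quantified by RT-PCR, 6-FAM labelling, HpaI digest and capillary electrophoresis; gain of signal fitted relative to DMSO.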

[13] = ATG_XTT_Cytotoxicity_XSP2: Cytotoxicity Assessment in the Attagene TRANS-FACTORIAL Multi-Species (XSP2) HepG2 Assay (AID 2283837)
Summary of the method: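 HepG2 cells, transiently transfected with multiple reporter constructs, exposed to chemical for 24 h. Cell number assessed with XTT fluorescence read-out; loss of signal fitted relative to DMSO.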

[14] = molecular target: human Thyroid hormone Receptor alpha (TRa), THRA (gene 7067) (UniProt P10827); experiment: ATG_hTRa_XSP2: Attagene TRANS-FACTORIAL Multi-Species (XSP2) HepG2 Assay for human Thyroid hormone Receptor alpha (TRa) (AID 2283838)
Summary of the method: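 HepG2 cells transiently transfected with multiplexed GAL4-UAS reporter units and exogenous NR-GAL4 chimeras; 24 h chemical exposure with 3 nM 6-alpha-fluorotestosterone and 1.5 nM norgestrel present. Reporter mRNA measured by RT-PCR, FAM labelling, HpaI digestion, capillary electrophoresis; gain-of-signal versus DMSO.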

[15] = molecular target: frog Thyroid hormone Receptor alpha (TRa), thra-a (gene 397942) (UniProt P15204); experiment: ATG_frTRa_XSP2: Attagene TRANS-FACTORIAL Multi-Species (XSP2) HepG2 Assay for frog Thyroid hormone Receptor alpha (TRa) (AID 2283839);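 as to AC50: AC50 reflects induction of frog TRa-driven reporter mRNA above DMSO baseline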
Summary of the method: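 Transfect HepG2 with multiple reporter units (GAL4-UAS), dose chemical, incubate 24 h. Isolate RNA, reverse-transcribe, PCR-amplify reporter, label with 6-FAM by primer extension, digest with HpaI, run capillary electrophoresis; induction scored against DMSO.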

[16] = molecular target: human Thyroid hormone Receptor beta (TRb), THRB (gene 7068) (UniProt P10828); experiment: ATG_hTRb_XSP2: Attagene TRANS-FACTORIAL Multi-Species (XSP2) HepG2 Assay for human Thyroid hormone Receptor beta (TRb) (AID 2283840);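 also: actives raise reporter mRNA so potency reflects agonist-like gain of signal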
Summary of the method: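 Transient transfection of human HepG2 with multi-species NR-Gal4/GAL4-UAS reporter constructs; 24 h compound treatment; RNA isolation, reverse transcription, PCR and HpaI digest; capillary electrophoresis of labeled fragments; activity fitted upward versus DMSO.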

[17] = system: Sodium/Iodide Symporter (NIS), SLC5A5 (gene 6528); experiment: CPHEA_Stoker_NIS_Inhibition_RAIU: CPHEA's Radioactive Iodide Uptake (RAIU) Assay for Sodium/Iodide Symporter (NIS) Inhibition, Stoker and Laws Labs (AID 2283841)
Summary of the method: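 HEK293T cells stably expressing human NIS (hNIS-HEK293T-EPA) were exposed to test chemicals at 0.001–100uM (0.5% final DMSO) with 125I at a final 329pM in HBSS/10mM HEPES pH 7.4. After 2 hours at room temperature and ice-cold washes, intracellular 125I was counted as CPM and normalized to DMSO wells.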

[18] = CPHEA_Stoker_NIS_Cytotoxicity: Cytotoxicity Assessment for CPHEA's Radioactive Iodide Uptake (RAIU) Assay for Sodium/Iodide Symporter (NIS) Inhibition, Stoker and Laws Labs (AID 2283897);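 as to AC50: active means loss of ATP signal versus DMSO meaning cytotoxicity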
Summary of the method: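 hNIS-HEK293T-EPA human kidney cells were exposed for 2 hours at room temperature to test chemicals (0.001–100uM, 0.5% final DMSO) in HEPES-buffered HBSS, pH 7.4. Viability was read as ATP content by luciferase bioluminescence, loss of signal versus DMSO.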

[19] = ATG_M_19_XSP2: Attagene TRANS-FACTORIAL Multi-Species (XSP2) HepG2 Assay for M32 Transcription Factor (Internal Marker) (AID 2283822)
Summary of the method: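 Internal background marker in a multi-species nuclear receptor TRANS panel: transfected HepG2 cells exposed 24 h, with 3 nM 6-alpha-fluorotestosterone and 1.5 nM norgestrel present. Readout is RT-PCR of reporter transcripts resolved by capillary electrophoresis, gain-of-signal versus DMSO.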

frog Thyroid hormone Receptor alpha (TRa), thra-a (gene 397942), sequence (P15204 whole entry, looked up, the tested form may be a part): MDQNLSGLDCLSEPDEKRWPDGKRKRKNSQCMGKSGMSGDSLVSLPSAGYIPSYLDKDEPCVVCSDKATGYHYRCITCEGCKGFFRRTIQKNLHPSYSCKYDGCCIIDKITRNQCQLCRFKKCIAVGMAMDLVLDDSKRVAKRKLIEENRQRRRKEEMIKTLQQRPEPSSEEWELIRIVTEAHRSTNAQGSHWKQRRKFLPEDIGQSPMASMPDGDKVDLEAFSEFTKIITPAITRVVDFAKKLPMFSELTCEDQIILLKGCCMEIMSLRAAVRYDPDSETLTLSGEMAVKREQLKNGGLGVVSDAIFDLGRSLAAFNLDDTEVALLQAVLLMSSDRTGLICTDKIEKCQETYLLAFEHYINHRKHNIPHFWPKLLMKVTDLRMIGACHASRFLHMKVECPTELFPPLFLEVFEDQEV
Peroxisome proliferator-activated receptor gamma (Homo sapiens), sequence (P37231 whole entry, looked up, the tested form may be a part): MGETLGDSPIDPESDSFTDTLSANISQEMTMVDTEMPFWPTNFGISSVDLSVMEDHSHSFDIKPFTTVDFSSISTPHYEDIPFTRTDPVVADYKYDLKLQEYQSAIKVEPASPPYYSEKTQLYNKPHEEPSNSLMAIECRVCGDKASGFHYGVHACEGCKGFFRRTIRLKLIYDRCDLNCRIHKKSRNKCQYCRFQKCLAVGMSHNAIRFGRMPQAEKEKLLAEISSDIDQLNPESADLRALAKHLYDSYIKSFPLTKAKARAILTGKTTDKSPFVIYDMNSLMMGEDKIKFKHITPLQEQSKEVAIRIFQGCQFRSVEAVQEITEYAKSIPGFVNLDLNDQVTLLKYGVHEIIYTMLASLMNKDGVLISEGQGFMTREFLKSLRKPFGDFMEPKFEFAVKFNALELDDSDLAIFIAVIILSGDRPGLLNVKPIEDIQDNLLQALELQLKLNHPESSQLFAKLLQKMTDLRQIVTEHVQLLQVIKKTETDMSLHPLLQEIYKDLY
zebrafish Thyroid Hormone Receptor alpha (TRa), thraa (gene 30670), sequence (Q98867 whole entry, looked up, the tested form may be a part): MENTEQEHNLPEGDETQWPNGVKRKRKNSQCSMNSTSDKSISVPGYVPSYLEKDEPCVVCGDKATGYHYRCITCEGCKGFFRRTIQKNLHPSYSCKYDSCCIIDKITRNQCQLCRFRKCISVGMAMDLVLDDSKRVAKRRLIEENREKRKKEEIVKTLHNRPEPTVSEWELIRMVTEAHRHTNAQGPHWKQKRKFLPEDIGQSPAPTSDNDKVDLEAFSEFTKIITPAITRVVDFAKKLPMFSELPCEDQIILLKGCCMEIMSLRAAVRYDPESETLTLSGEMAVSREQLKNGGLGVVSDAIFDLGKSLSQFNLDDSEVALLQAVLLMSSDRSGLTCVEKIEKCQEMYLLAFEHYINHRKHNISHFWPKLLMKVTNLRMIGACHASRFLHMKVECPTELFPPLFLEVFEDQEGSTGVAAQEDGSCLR
mouse Peroxisome Proliferator-activated Receptor gamma (PPARg), Pparg (gene 19016), sequence (P37238 whole entry, looked up, the tested form may be a part): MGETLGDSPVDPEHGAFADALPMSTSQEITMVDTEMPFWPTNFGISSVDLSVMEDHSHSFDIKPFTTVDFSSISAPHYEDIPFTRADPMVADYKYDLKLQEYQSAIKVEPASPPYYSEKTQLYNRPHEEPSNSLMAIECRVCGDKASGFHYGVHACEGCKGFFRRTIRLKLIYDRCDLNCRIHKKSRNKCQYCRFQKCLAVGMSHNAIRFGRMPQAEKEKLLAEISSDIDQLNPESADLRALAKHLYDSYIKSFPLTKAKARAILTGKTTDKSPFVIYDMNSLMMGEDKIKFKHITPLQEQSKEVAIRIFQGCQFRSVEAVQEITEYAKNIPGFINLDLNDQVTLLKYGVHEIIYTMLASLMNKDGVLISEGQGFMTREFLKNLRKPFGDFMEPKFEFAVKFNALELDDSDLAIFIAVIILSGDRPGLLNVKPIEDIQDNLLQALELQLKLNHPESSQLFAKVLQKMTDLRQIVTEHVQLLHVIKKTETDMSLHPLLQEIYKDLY
Estrogen receptor (Homo sapiens), sequence (P03372 whole entry, looked up, the tested form may be a part): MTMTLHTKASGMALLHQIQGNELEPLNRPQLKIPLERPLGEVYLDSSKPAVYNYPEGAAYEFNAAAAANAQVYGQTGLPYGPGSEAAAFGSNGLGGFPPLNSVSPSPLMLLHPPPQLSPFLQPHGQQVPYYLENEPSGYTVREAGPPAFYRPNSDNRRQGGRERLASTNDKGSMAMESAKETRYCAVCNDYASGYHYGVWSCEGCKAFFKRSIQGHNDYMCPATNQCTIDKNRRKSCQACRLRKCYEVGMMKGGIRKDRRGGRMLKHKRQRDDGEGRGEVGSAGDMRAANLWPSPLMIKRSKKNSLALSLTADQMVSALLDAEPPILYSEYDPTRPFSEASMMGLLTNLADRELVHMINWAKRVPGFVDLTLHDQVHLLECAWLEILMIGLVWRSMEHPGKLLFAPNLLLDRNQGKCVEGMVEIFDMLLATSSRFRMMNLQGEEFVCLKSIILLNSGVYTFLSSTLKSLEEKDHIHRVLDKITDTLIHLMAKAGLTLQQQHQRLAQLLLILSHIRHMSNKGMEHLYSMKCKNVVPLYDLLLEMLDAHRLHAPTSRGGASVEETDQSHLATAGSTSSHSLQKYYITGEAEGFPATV
zebrafish Thyroid Hormone Receptor beta (TRb), thrb (gene 30607), sequence (Q9PVE4 whole entry, looked up, the tested form may be a part): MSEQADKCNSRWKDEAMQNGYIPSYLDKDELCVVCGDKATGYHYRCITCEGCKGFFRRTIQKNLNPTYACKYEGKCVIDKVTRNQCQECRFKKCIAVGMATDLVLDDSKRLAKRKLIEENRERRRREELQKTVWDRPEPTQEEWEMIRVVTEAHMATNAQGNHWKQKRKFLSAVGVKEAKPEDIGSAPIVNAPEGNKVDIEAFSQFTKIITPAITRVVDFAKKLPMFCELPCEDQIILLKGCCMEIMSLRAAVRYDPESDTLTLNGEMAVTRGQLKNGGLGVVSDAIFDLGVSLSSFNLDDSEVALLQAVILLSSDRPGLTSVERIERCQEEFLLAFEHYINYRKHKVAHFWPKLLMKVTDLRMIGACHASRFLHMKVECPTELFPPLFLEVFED
human Thyroid hormone Receptor beta (TRb), THRB (gene 7068), sequence (P10828 whole entry, looked up, the tested form may be a part): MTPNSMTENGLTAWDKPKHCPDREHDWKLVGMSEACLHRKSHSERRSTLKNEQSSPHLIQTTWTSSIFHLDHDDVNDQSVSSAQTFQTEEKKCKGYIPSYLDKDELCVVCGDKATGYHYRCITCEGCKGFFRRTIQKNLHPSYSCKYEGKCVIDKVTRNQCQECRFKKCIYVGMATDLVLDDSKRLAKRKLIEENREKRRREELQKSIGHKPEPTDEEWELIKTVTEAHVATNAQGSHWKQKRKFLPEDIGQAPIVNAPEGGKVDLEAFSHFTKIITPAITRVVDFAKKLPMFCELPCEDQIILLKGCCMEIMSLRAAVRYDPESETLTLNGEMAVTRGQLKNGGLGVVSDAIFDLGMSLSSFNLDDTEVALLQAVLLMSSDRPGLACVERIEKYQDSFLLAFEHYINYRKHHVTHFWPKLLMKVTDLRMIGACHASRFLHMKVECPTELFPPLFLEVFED
human Thyroid hormone Receptor alpha (TRa), THRA (gene 7067), sequence (P10827 whole entry, looked up, the tested form may be a part): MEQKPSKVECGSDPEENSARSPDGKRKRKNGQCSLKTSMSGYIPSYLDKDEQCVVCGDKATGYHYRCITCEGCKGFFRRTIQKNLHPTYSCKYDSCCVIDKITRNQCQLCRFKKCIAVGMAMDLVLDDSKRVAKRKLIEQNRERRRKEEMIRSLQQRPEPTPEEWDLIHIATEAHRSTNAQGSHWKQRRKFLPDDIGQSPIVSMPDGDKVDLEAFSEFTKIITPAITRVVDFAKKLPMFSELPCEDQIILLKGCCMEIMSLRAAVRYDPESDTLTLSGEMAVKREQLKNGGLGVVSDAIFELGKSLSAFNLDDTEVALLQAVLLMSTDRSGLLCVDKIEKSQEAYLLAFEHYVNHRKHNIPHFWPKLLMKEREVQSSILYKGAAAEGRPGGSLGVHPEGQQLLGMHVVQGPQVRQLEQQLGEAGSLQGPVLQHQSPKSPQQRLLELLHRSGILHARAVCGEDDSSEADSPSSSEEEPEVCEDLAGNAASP

For `CC(C)(C)C(O)/C(=C\c1ccc(Cl)cc1Cl)n1cncn1` (stereo unspecified), the outcome [1] was “inactive”, the AC50 [2] was 44 µM (active) and 14.4 µM (active) and the outcome [3] was “inactive”. The AC50 [4] was 13.2 µM (active) and 17 µM (active), the AC50 [5] was 23.1 µM (active) and 8.13 µM (active) and the AC50 [6] was 46.7 µM (active) and 47.6 µM (active). For the same compound, the AC50 [7] was 33.4 µM (active) and 20.8 µM (active), the outcome [8] was “inactive” and the outcome [9] was “inactive”. For the same compound, the outcome [10] was “inactive”, the outcome [11] was “inactive” and the outcome [12] was “inactive”. The AC50 [13] was 100 µM (active), the outcome [14] was “inactive” and the outcome [15] was “inactive”. For the same compound, the outcome [16] was “inactive”, the AC50 [17] was 35.9 µM (active) and the AC50 [18] was 50 µM (active).
In the case of `CC1(C)C(C=C(Cl)Cl)C1C(=O)OC(C#N)c1ccc(F)c(Oc2ccccc2)c1` (stereo unspecified), the outcome [1] is reported as “inactive”, the outcome [19] is reported as “inactive” and the outcome [3] is reported as “inactive”. For the same compound, the outcome [4] was “inactive”, the AC50 [6] was 20.5 µM (active) and the AC50 [7] was 10.9 µM (active). For the same compound, the outcome [8] was “inactive”, the AC50 [9] was 19.8 µM (active) and the outcome [10] was “inactive”. For the same compound, the outcome [12] was “inactive”, the AC50 [15] was 37.1 µM (active) and the outcome [16] was “inactive”. The outcome [18] was “inactive”.
In the case of `CCC(C)Nc1c([N+](=O)[O-])cc(C(C)(C)C)cc1[N+](=O)[O-]` (stereo unspecified), the outcome [17] is reported as “inactive” and the outcome [18] is reported as “inactive”.
With `O=S(=O)(O)C(F)(F)C(F)(F)C(F)(F)C(F)(F)C(F)(F)C(F)(F)C(F)(F)C(F)(F)F` the outcome [1] was “inactive”, the AC50 [2] was 146 µM (active) and the outcome [3] was “inactive”. The AC50 [6] was 119 µM (active), the AC50 [7] was 145 µM (active) and the outcome [9] was “inactive”. The outcome [11] was “inactive”, the outcome [17] was “inactive” and the outcome [18] was “inactive”.
For `C#CCN1C(=O)COc2cc(F)c(N3C(=O)C4=C(CCCC4)C3=O)cc21`, the AC50 [17] was 50 µM (active) and the AC50 [18] was 50 µM (active).
With `O=C1c2ccccc2C(=O)N1SC(Cl)(Cl)Cl` the AC50 [17] was 11.6 µM (active) and the outcome [18] was “inactive”.

From PubChem BioAssay (EPA / NIEHS)
